12-hLO inh – inhibitors of human 12-lipoxygenase (ALOX12); P18054; purified 12-hLO, xylenol orange hydroperoxide absorbance; Potency, µM (highest dose often 57.1 µM), for inactives: at the highest dose activity change, negative = inhibition, actives largely listed as inhibitors; hit rate 0.12% among 150,000; active = well fitted inhibition curve with a large enough effect; inconclusive = small, poorly fitted or top-dose-only effect; also: potency is read from the fitted curve at half-maximal effect; nearly all actives have a fitted effect of over 55% in size
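Xylenol orange chromogenic assay: hydroperoxide from 12hLO oxidises Fe(II), giving red-shifted Fe(III)-XO absorbance. Conditions: 150 nM enzyme, 40 uM arachidonic acid, 25 mM Hepes pH 7.0, 0.01% Triton X-100, 30 min, room temperature.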
PNC assembly inh – perinucleolar compartment assembly inhibition; activity change (PNC), negative = inhibition, % at 10 µM; AID 2417; PC3M PTB-GFP, PNC prevalence imaging, 16 h; active compounds read low; hit rate 3.1% among 140,000;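 active = readout at or below -70, meaning at least 70% loss of cells showing the perinucleolar compartment, a nuclear body marking cancer cells; inconclusive = readout between -30 and a set limit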;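 also: plate controls were DMSO wells for no effect and camptothecin positive control wells for full effect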
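Read-out is percentage of cells bearing a perinucleolar compartment, from automated 20x imaging of fixed, Hoechst-stained PC3M PTB-GFP cells. Cells were seeded 4 h, then exposed 16 h to compound (23 nl of library stock) in duplicate plates.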
HPGD block – inhibitors of human 15-hydroxyprostaglandin dehydrogenase (HPGD); purified HPGD, NADH fluorescence kinetic, PGE2 substrate; Potency, µM, for inactives: at the highest dose activity change, negative = inhibition, hits mostly inhibitors; hit rate 4.3% among 150,000; AID 894; also: potency is read from the fitted curve at half-maximal effect
Target sequence (P15428 whole entry, looked up): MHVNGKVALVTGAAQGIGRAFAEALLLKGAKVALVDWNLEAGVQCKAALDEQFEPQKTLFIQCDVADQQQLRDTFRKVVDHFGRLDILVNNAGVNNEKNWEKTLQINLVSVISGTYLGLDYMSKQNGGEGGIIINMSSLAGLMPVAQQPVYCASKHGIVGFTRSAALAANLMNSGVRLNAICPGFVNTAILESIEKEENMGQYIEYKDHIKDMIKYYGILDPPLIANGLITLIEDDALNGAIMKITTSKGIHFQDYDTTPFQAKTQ
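NADH formation kinetics: reaction with 30 uM PGE2 and 1 mM NAD+ (final), 20 nM enzyme, Tris-HCl pH 8 with Tween 20, after 15 min compound preincubation at room temperature. Fluorescence change, last versus first of five reads.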
ALDH1A1 block – inhibitors of human aldehyde dehydrogenase 1A1 | P00352 | Purified ALDH1A1, NADH fluorescence, propionaldehyde substrate | Potency, µM (titrated, usually from 75.3 µM), without a hit: at the highest dose activity, negative = inhibition, actives largely listed as inhibitors | hit rate 7.3% among 220,000;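 also: potency is read from the fitted curve at half-maximal effect; plate controls were no enzyme wells and a reference inhibitor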
Target sequence (P00352 whole entry, looked up): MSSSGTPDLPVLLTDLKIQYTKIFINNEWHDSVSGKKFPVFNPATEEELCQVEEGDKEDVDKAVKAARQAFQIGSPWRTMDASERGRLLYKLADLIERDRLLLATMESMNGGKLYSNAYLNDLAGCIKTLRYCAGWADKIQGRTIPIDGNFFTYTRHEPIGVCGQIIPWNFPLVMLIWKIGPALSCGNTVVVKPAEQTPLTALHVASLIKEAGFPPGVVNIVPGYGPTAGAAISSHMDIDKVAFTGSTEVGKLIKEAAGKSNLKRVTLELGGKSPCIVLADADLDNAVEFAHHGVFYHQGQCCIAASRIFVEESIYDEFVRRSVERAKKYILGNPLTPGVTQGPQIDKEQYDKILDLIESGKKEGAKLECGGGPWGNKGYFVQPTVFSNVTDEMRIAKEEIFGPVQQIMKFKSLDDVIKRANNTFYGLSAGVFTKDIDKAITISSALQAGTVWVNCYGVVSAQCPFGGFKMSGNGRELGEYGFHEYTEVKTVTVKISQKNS
Lamin A splicing – modulators of lamin A splicing | Potency, µM (highest dose often 46.1 µM), for the others: at the top dose ratio change, negative = inhibition, most hits filed as inhibitors | HeLa LMNA splicing GFP/RFP minigene ratio, 48 h | hit rate 0.01% among 200,000; active = well fitted inhibition curve with a large enough effect in the signal ratio, with a control signal flat, not every such curve was filed as active; inconclusive = small, poorly fitted or top-dose-only effect, or effect the other way, or a change in a side signal; the % refers to the signal ratio; also: potency is read from the fitted curve at half-maximal effect
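S3 HeLa cells stably expressing lamin A-EGFP splicing minigene plus DsRed2, 600 cells/well, 48 h compound exposure at 37C. Laser-scanning cytometry; analysed as GFP (500-530 nm)/RFP (575-640 nm) total intensity ratio; 0.5% DMSO vehicle.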
* hit, by the source's call; ? = inconclusive; / = no result shown; [ ] = another dose, or the depositor's remark. Rows were chosen to be rich in hits. Some 10% of all compounds tested hit in one or more screens of this group. Unless noted, calls follow the shape of the dose curve; as a rule, active = well fitted inhibition curve with a large enough effect (not every such curve was filed as active); inconclusive = small, poorly fitted or top-dose-only effect, or another doubt; inactive = no such curve, though single readings can be large or run the other way. Unless noted, % is scaled to controls: 0 for no effect and ±100 for the full control effect.

SMILES	12-hLO inh	PNC assembly inh	HPGD block	ALDH1A1 block	Lamin A splicing
Cc1nc2c(OCc3ccccc3)cccn2c1CC#N	-5%	/	-19%	12%	?
O=C(CSc1nnc(CNC(=O)c2cccs2)o1)NC1CCCC1	6%	-100*	-19%	-2%	-3%
COc1ccc(C(=O)C2CCN(C(=O)c3ccco3)CC2)cc1	-7%	25	-7%	?	11%
CCc1nc2sc3c(c2c(=O)n1N)CC(C)(C)OC3	-3%	?	-1%	11%	?
COc1ccc(OC)c(C2CC(=O)N3CN(c4ccccc4)CSC3=C2C#N)c1 (stereo unspecified)	?	34	7.1µM*	7.9µM*	5%
CCOC(=O)c1c(CC(C)C)csc1/N=C/C1C(=O)CC(C)(C)CC1=O	/	/	/	6.3µM*	/
COc1cccc(-c2cc(C(=O)N3CCCCCC3)no2)c1	-10%	-108*	2.5µM*	?	-9%
O=C(CC1SC(=Nc2ccccc2)N(CCO)C1=O)Nc1ccccc1 (stereo unspecified)	/	/	/	-1%	/
CCOc1ccc(N2CC(NC(=O)c3ccc4c(c3)OCO4)CC2=O)cc1 (stereo unspecified)	/	/	/	/	2%[46 µM]
CC(C)CCn1c(O)c(N=NC(=O)c2ccco2)c2ccccc21	-2%	-10	-17%	2%	5%
C[C@@H](NC(=O)C1(N)CCCC1)C(=O)O	1%[11.4 µM]	/	-5%	16%[13.5 µM]	/
CCC(C)NC(=O)CSc1nc2cc3c(cc2c(=O)n1CCCCCC(=O)NCc1ccc(OC)cc1)OCO3 (stereo unspecified)	/	/	/	/	8%[46 µM]
O=C(NCCc1csc(-c2cccc(F)c2)n1)c1cccs1	/	/	/	/	7%[46 µM]
Cn1c(=O)c2c(nc(SCc3cccnc3)n2Cc2ccccc2)n(C)c1=O	-5%	-14	-22%	22µM*	10%
CC(=O)Nc1nonc1-c1nc2ccccc2n1Cc1nnc(C)o1	-3%	-87*	?	?	7%
CCc1ccccc1N(C)C(=O)CCc1nc(-c2ccc(C)cc2)no1	-5%	12	14µM*	-13%	?
Cn1nnc(NC(=S)NC(=O)c2ccco2)n1	-5%	35	?	3.5µM*	-3%
NCCC[C@@H](CC(=O)N[C@@H]1CCNC[C@H]1C(=O)N[C@H](CC(=O)N[C@@H](CCC(=O)O)CC(=O)O)Cc1ccccc1)NC(=O)C[C@H](Cc1c[nH]c2ccccc12)NC(=O)[C@@H]1CCCC[C@H]1N	-1%	/	-6%	-2%	/
CC(C)(C)C1=Nn2c(nnc2-c2n[nH]c3c2CCC3)SC1	5%	?	16µM*	?	4%
O=C(c1cnc2n(c1=O)CCS2)N(c1ccccc1)C1CCCCC1	-4%	-106*	-10%	3%	7%
O=C(O)c1ccc(Cl)c(S(=O)(=O)Nc2ccc3cn[nH]c3c2)c1	/	/	/	22µM*	0%[46 µM]
CCOc1ccc(NC(=O)Cn2c(=O)cc(C)c3c(C)nn(-c4cccc(Cl)c4C)c32)cc1	/	/	/	/	-17%[46 µM]
CCN(CC)c1ccc(NC(=O)C2CCN(c3nnc(-n4cccc4)s3)CC2)c(C)c1	/	/	/	/	17%[46 µM]
Cc1cc(C=C2C(=O)c3ccccc3C2=O)c(C)n1-c1cccc(C(=O)O)c1	/	/	/	10µM*	/
Oc1ccc(CNc2ccccc2F)c2cccnc12	?	-27	-9%	8.9µM*	?
SMILES	12-hLO inh	PNC assembly inh	HPGD block	ALDH1A1 block	Lamin A splicing
Cc1cc(C)c(/C=C2/C(=O)Nc3ccccc32)[nH]1	-8%	/	/	/	/
CCC(=O)OCCNc1cc(Sc2nc3ccccc3s2)c2nonc2c1[N+](=O)[O-]	0%	16	3.2µM*	8.9µM*	1%
O=C(NC(=S)N1CCOCC1)c1cc2ccccc2o1	/	/	/	25µM*	/
Nn1cnnc1SC1CCCCC1NS(=O)(=O)c1ccccc1 (stereo unspecified)	8%	?	-6%	10µM*	0%
O=[N+]([O-])c1cccc(C(=S)N2CCCC2)c1	/	/	/	-14%	?
COc1ccc2ccccc2c1C1CC(=O)N2CN(C3CCCCC3)CSC2=C1C#N (stereo unspecified)	-22%	-1	18µM*	28µM*	0%
CCOc1ccc(OCc2ccc(C(=O)NCC3CCCO3)o2)cc1 (stereo unspecified)	3%	3	-29%	-12%	-8%
O=C(N/N=C/C=C/c1ccc([N+](=O)[O-])cc1)C1COc2ccccc2O1 (stereo unspecified)	1%	8	-25%	25µM*	-23%
CC1C(=O)NN=C1C(=O)N/N=C\C(Br)=C\c1ccccc1 (stereo unspecified)	/	/	/	5%	/
S=C(NCc1cccs1)Nc1ccccc1	-8%	40	13µM*	?	?
Cc1csc2nc(CSc3nncn3-c3ccccc3)c(Br)n12	1%	-13	4%	-13%	-3%
Cc1csc(NC(=O)CCCSc2nc3ccccc3s2)n1	?	-5	14µM*	10µM*	?
COc1ccc(CN2CCN(C(=O)c3ccc4nc(N5CCOCC5)sc4c3)CC2)c(OC)c1OC	/	/	/	5%	/
Cc1ccc(-c2nn3c(C)nnc3c3ccccc23)cc1S(=O)(=O)NCCN1CCOCC1	-7%	68	-30%	24%	13%
CCCc1nc2sc3c(c2c(=O)n1NC(=O)c1ccco1)CC(C)(C)OC3	-2%	24	-8%	?	5%
COc1ccc(/C=C2\SC(=O)N=C2N)cc1	0%	-104*	-20%	-3%	-10%
O=C1C=CC(=O)C(C2=C3C(=O)N(CCc4ccccc4)CC(=O)N3CCC2)=C1	-8%	49	1.6µM*	2.2µM*	?
c1cc(CSc2nnc(-c3ccc4c(c3)OCO4)o2)ccn1	-11%	2	-3%	4%	-5%
CCOc1cc(C(=O)NCc2ccc3c(c2)CCN3C(=O)c2ccc(F)cc2)cc(OCC)c1OCC	/	/	/	/	13%[46 µM]
O=C(c1ccco1)N1CCN(C(=O)c2ccc(Cn3cc(Br)cn3)o2)CC1	5%	?	-12%	?	-1%
CCOC(=O)c1nc2sc3c(c2c(=O)[nH]1)CCCC3	-3%	-86*	?	?	0%
COc1cc(C)c(C(C)C)cc1S(=O)(=O)N1CCN(C)CC1	2%	-27	-15%	14µM*	11%
Cc1cccc(C)c1NC(=S)NCCc1ccccn1	-1%	-105*	-9%	-4%	2%
CCCCNC(=O)C1CCN(S(=O)(=O)c2c(C)noc2/C=C\c2ccc(OC)cc2)CC1	5%	32	27%	7%	9%
O=Cc1[nH]c2ccccc2c1N(C(=O)CCl)c1ccc([N+](=O)[O-])cc1	/	/	/	7.9µM*	/
SMILES	12-hLO inh	PNC assembly inh	HPGD block	ALDH1A1 block	Lamin A splicing
CN1CCN(c2ncc3nc(-c4cccs4)c(=O)n(CCC#N)c3n2)CC1	/	/	/	?	-6%
Cc1nc(-c2cccc(S(=O)(=O)N3CCC(C(=O)NCc4ccccc4)CC3)c2)no1	/	/	/	/	13%[46 µM]
O=C(/C=C/c1ccccc1)c1ccc(O)cc1	0%	/	-19%	-8%	/
O=C(NCc1ccco1)c1ccc(Oc2ccccc2)cc1	3%	?	28µM*	?	?
COc1ccc(O[C@H]2C=C[C@@H](c3ccccc3)O[C@@H]2CO/N=C(\C)CCN2CCCc3nc(C)c(C)cc32)cc1	/	/	/	6%[13.5 µM]	/
Cc1ccc(-n2c(C)cc(C=C3C(=O)CC(C)(C)CC3=O)c2C)cc1	-5%	10	?	0.89µM*	14%
Cc1nc(N2CCOCC2)c2nc(-c3ccccc3)n(C(C)CN(C)C)c2n1 (stereo unspecified)	-2%	/	?	?	/

Assay outcomes (PubChem BioAssay)
